High-throughput results from PubChem.
Hits are enriched below; roughly 2.9% of the tested compounds scored in any of these assays.
Fam108B inh: mouse Fam108B serine hydrolase inhibitors, primary screen, counter-screen for RBBP9 inhibitor project, biochemical, fluorescence polarization | recombinant Fam108B, FP-Rh probe fluorescence polarization | inhibition, % at 9.51 µM | 300,000 compounds, 0.33% hits | AID 1947, 2009;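 active means inhibition above the screen mean inhibition plus 3 SD, computed separately per campaign, cut at about 18% in these data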;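 further: inhibitors lower polarization as less probe binds the enzyme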
PME-1 inh: PME-1 inhibitors via competitive probe labeling, primary screen, biochemical, fluorescence polarization, FP-Rh probe, HTS. Protein phosphatase methylesterase 1 (Homo sapiens), Q9Y570. recombinant PME-1. inhibition, % at 5.9 µM. 320,000 compounds, 0.53% hits. AID 2130, 2009;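 active means inhibition above the campaign mean of all compounds plus 3 SD, cut at about 26% in these data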;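 further: competitive labeling of PME-1 active site by serine hydrolase directed probe; inhibitors block probe labeling so polarization falls and inhibition rises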
PAFAH2 inh: PAFAH2 enzyme inhibitors, primary screen, biochemical, fluorescence polarization, human; Platelet-activating factor acetylhydrolase 2, cytoplasmic (Homo sapiens), Q99487; recombinant PAFAH2, FP-rhodamine activity probe; inhibition, % at 3.39 µM; 340,000 compounds, 0.99% hits;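 active means inhibition above the mean over all tested compounds plus 3 SD, cut at about 30% in these data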;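 further: inhibitors block probe labeling of enzyme so polarization drops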
PAFAH1B3 FP inh: PAFAH1B3 enzyme inhibitors, primary screen, biochemical, fluorescence polarization, human; Platelet-activating factor acetylhydrolase IB subunit alpha1 (Homo sapiens), Q15102; recombinant PAFAH1B3, FP-rhodamine probe; inhibition, % at 3.39 µM; 340,000 compounds, 0.28% hits; AID 492972, 2010;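 active means inhibition above the screen-wide average of all tested compounds plus 3 SD, cut at about 25% in these data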
Target sequence (Q15102 whole entry, looked up): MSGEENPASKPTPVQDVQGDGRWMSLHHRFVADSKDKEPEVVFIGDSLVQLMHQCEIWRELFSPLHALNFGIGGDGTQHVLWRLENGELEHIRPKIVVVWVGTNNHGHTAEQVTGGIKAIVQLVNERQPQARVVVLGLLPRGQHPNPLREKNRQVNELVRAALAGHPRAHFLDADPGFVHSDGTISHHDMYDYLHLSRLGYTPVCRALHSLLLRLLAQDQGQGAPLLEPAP
pPAFAH FP inh: pPAFAH enzyme inhibitors, primary screen, biochemical, fluorescence polarization, human | 330,000 compounds, 1.5% hits | inhibition, % at 3.39 µM | recombinant pPAFAH, FP-rhodamine probe fluorescence polarization;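 active means inhibition above the mean inhibition across the screen plus 3 SD, cut at about 25% in these data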;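 further: inhibitors block binding of the rhodamine activity-based probe so polarization drops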
PAFAH1B2 inh: PAFAH1B2 enzyme inhibitors, primary screen, biochemical, fluorescence polarization, human | AID 492953, 2010 | recombinant PAFAH1B2, FP-rhodamine activity probe | inhibition, % at 3.39 µM | 340,000 compounds, 1.2% hits;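 active means inhibition above the mean of all tested compounds plus 3 SD, cut at about 24% in these data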
Target sequence (P68402 whole entry, looked up): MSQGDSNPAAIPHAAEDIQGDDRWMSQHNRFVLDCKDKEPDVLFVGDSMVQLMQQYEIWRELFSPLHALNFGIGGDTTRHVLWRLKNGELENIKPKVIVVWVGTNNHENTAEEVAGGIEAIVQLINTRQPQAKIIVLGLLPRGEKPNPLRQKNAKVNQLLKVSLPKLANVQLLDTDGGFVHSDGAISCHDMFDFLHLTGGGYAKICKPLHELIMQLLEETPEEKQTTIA
A number is an active result; – = inactive; · = no result given.

SMILES | Fam108B inh | PME-1 inh | PAFAH2 inh | PAFAH1B3 FP inh | pPAFAH FP inh | PAFAH1B2 inh
O=C(N1CCOCC1)C1(c2ccccc2)CCCCC1 | – | – | – | – | – | 28
O=C(COC(=O)c1ccc(Cl)nc1)Nc1ncc(Cl)cc1Cl | – | – | – | – | – | –
COc1cc2c(cc1OC)[C@@H](NC(=O)CCC1CCCCC1)[C@H](O)C2 | · | · | – | – | – | –
CCc1ccc(NC(=O)NNC(=O)c2cc3ccccc3cc2O)cc1 | – | – | – | – | 33 | –
NS(=O)(=O)c1ccc(CCNc2ncnc3c2c(-c2ccccc2)cn3-c2ccc(F)cc2)cc1 | – | – | – | – | 26.8 | –
Cc1ncc(CSc2ccc(Cl)cc2)c(CO)c1O | – | – | – | – | – | 27
O=C(Nc1nc2cc3c(cc2s1)OCCO3)c1cccs1 | – | – | – | – | – | –
O=C1CSC(c2ccccc2O)N1Cc1ccccc1 (stereo not given) | – | – | – | – | – | 25
NS(=O)(=O)c1cc(C(=O)O)cc(N2CCCC2)c1Oc1ccccc1 | – | – | – | – | – | 29
COc1cccc(/C=N/NC(=O)c2cc(-c3ccccn3)nc3ccccc23)c1O | · | – | – | – | – | –
COc1ccccc1CNC(=O)CSC(=S)N1CCCC1 | – | – | – | – | – | –
Cc1ccc(CS/C(Nc2ccccc2C)=C(\C#N)C(=O)NCc2ccco2)c(C)c1 | – | – | – | – | 28 | –
NC(=O)CC(NC(=O)c1ccc(Br)cc1)c1ccc(NC2CCCCCC2)c([N+](=O)[O-])c1 (stereo not given) | – | – | – | – | – | –
COc1ccc(C2=NN(c3nc(-c4ccc(CNC(C)=O)cc4)cs3)C(c3ccco3)C2)cc1 (stereo not given) | – | – | – | – | 25.4 | –
O=C1N/C(=N\S(=O)(=O)Cc2ccccc2)S/C1=C/c1cc([N+](=O)[O-])ccc1O | – | – | – | 39 | 32 | 29
COc1ccc(C(=O)N[C@H](C(=O)OCn2nnc3ccccc3c2=O)C(C)C)cc1 | · | · | – | – | · | –
O=C(COC(=O)c1ccccc1Cl)NC1CCCCCC1 | · | · | 79 | – | 31 | –
CC1CCC(NC(=O)C2CCN(c3c4c(nc5ncnn35)CCC4)CC2)CC1 (stereo not given) | – | – | – | – | – | –
Cc1ccc(NS(=O)(=O)c2ccc(N3C(=O)CCC3=O)cc2)cc1 | – | – | – | – | – | –
Cc1cc(C)c(OCC(=O)OCC(=O)NC2CCC(C)CC2)c(C)c1 (stereo not given) | – | – | – | – | 26.1 | –
CC(=O)Nc1ccc(NC(=O)C(C)OC(=O)CSc2ccc(Br)cc2C)cc1 (stereo not given) | – | – | – | – | – | 24
CC(C)c1ccc(NS(=O)(=O)c2ccc(-n3cccn3)cc2)cc1 | – | – | – | – | 25 | –
COc1ccccc1C(=O)NCCC(=O)N1CCN(c2cccc(C(F)(F)F)c2)CC1 | – | – | – | – | – | –
Cc1ccc(C)n1-c1ccc(C(=O)O)cc1 | – | – | · | · | 31 | ·
Cc1cccc(C(=O)NNC(=O)C23CC4CC(CC(C4)C2)C3)c1O | – | – | 31 | – | – | 37
SMILES | Fam108B inh | PME-1 inh | PAFAH2 inh | PAFAH1B3 FP inh | pPAFAH FP inh | PAFAH1B2 inh
COc1ccc(C2SCC(=O)N2Cc2ccccc2)cc1 (stereo not given) | – | – | – | – | – | –
CCOc1nc(-c2ccccc2)c2cc(Br)ccc2n1 | – | – | – | – | – | –
COc1ccc(NS(=O)(=O)c2cc(C(=O)N3CCCCCC3)ccc2C)cc1 | · | · | – | – | – | –
Cc1ccc2nc(Cl)c(/C=N/Nc3ccc(C(=O)O)cc3)cc2c1 | – | – | – | – | 30 | –
COc1ccc(C2=NN(CCC(=O)NCc3cccs3)C(=O)CC2)cc1 | – | – | – | – | – | –
COC(=O)[C@@H]1CCCN1C(=O)CCc1nnc(C2CCCCC2)o1 | – | – | – | – | – | –
Cc1ccc2c(c1)C=CC(C)N2C(=O)c1ccccc1 (stereo not given) | – | – | – | – | – | 31.7
CC1CN(c2ncnc3c2c(-c2ccccc2)cn3-c2ccc(F)cc2)CC(C)O1 (stereo not given) | – | – | – | – | – | –
CC1CCC2(CC1)SCC(=O)N2c1ccc(F)cc1 (stereo not given) | – | – | – | – | – | 25
Cc1noc(C)c1-c1nc(CS(=O)(=O)c2ccccc2)no1 | – | – | – | – | – | –
NNc1nc2cc3c(cc2s1)OCCO3 | – | 39 | – | – | – | –
C=CCN(C(=O)c1oc2c(Cl)cc(C)cc2c1C)C1CCS(=O)(=O)C1 (stereo not given) | – | – | – | – | – | –
COc1cccc(C(=O)/C=C/Nc2ccc(S(=O)(=O)Nc3ccc(C(C)=O)cc3)cc2)c1 | – | – | – | – | – | –
O=C(NC1CC1)c1cccc(NC(=O)C2CCN(S(=O)(=O)c3cccc(C(F)(F)F)c3)CC2)c1 | · | · | – | – | · | –
COc1ccc(-n2cc(-c3ccccc3)c3c(NN4CCOCC4)ncnc32)cc1 | – | – | – | – | – | –
COc1ccc(S(=O)(=O)Nc2cccc(Cl)c2)cc1OC | – | – | – | – | – | –
COc1ccc(N(CC(=O)NCCSc2ccc(C)cc2)S(=O)(=O)c2ccccc2)c(OC)c1 | – | – | – | – | – | 27
O=C(NC(=S)Nc1cc([N+](=O)[O-])ccc1O)c1ccc2c(c1)OCO2 | – | – | – | – | 29.4 | –
CN(C)c1ccc(N/C=C/C(=O)c2ccc(F)cc2)cc1 | – | – | – | – | 31 | –
COc1ccc(-c2ccc(-c3cc(=O)oc4c(C(C)C)ccc(C)c34)cc2)cc1 | · | · | – | – | – | –
Cc1cc(NC(=O)CCC(=O)N(CC(=O)NC2CCCC2)c2ccc(F)c(Cl)c2)no1 | – | – | – | – | – | –
COc1ccc(N(CC(=O)N/N=C/c2ccccc2F)S(=O)(=O)c2ccccc2)cc1 | – | – | – | – | – | –
CCN(CC)C(=O)CSc1nc2c(sc(=S)n2-c2ccccc2)c(=O)n1Cc1ccco1 | – | 63 | – | – | – | –
Cc1ccccc1NS(=O)(=O)c1cccc(C(=O)Nc2cccc(C(=O)O)c2)c1 | – | – | – | – | 27 | –
CCOc1ccccc1C(=O)Nc1ccc2nc(N3CCN(c4ncccn4)CC3)cc(C)c2c1 | – | – | · | · | – | ·
COc1cc2cc(C(C)(C)O)oc(=O)c2cc1OC | · | – | – | – | 33 | –
Nc1ccc(C(=O)N/N=C/c2cn(Cc3ccc(F)cc3)c3ccccc23)cc1 | · | · | – | – | · | –
